According to PubChem BioAssay (NCATS):
A number with no mark means an inactive call. Inconclusive results are not listed. The source made the active and inactive calls. The call rests on the fitted dose curve; in most records, active means well fitted curve in the direction sought with a large enough effect; inconclusive means small, poorly fitted or top-dose-only effect, or another doubt; inactive means no such curve, though single readings can be large; an effect the other way counts as inactive or inconclusive.

Biological target: Cytochrome P450 2D6 (Homo sapiens) (UniProt P10635)
Sequence (P10635 whole entry, looked up): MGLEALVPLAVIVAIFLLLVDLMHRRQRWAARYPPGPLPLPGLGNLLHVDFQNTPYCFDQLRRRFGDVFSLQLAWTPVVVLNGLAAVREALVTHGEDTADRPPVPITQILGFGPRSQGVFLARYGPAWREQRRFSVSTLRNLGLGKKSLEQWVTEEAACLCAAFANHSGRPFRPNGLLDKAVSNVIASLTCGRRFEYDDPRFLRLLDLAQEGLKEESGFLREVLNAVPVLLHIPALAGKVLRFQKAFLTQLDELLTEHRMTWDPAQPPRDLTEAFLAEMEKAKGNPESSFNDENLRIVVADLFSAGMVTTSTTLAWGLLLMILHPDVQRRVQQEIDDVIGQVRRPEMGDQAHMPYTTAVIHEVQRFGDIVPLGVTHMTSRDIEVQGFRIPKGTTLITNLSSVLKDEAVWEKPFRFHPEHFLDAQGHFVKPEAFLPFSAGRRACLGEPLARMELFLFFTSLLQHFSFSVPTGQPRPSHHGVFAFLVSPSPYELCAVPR
Test: qHTS Assay for Inhibitors and Substrates of Cytochrome P450 2D6 (AID 891); further: nearly all actives have a fitted effect of over 60% in size; further: potency means the concentration at half of the fitted maximal effect;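 on activity change, negative = inhibition: luciferin methyl ether substrate demethylated by CYP2D6 with NADPH regeneration; on the % scale 0 is the no-effect control and ±100 the full control effect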
Details: recombinant CYP2D6, luciferin-ME EGE luminescence; series mostly up to 57.1 µM; activity change, negative = inhibition: at the top concentration
Summary of the method: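 Luminescent read-out of luciferin formed by 5 nM human CYP2D6 demethylating 30 uM Luciferin-ME EGE (Km level) over 60 min at room temperature after NADPH regeneration addition. Data normalized to full inhibition by 1.43 uM quinidine.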
In the case of `COc1cccc2c1C(=O)c1c(O)c3c(c(O)c1C2=O)C[C@@](O)(C(C)=O)C[C@@H]3O[C@H]1C[C@H](N)[C@H](O)[C@H](C)O1`, the “activity change, negative = inhibition” value is reported as 0.79%.
With `CCCn1c(=O)[nH]c(=O)c2[nH]cnc21` the “activity change, negative = inhibition” value was 1.08%.
For `NC(=NCCCCCCN=C(N)/N=C(\N)Nc1ccc(Cl)cc1)/N=C(\N)Nc1ccc(Cl)cc1`, the Potency was 7.94 µM (active).
For `Oc1ccc(O)cc1`, the “activity change, negative = inhibition” value was 6.87%.
In the case of `COc1c(C)c2c(c(O)c1C/C=C(\C)CCC(=O)O)C(=O)OC2`, the “activity change, negative = inhibition” value is reported as -1.09%.
For `CNCCC=C1c2ccccc2CCc2ccccc21`, the Potency was 3.16 µM (active).
For `O=C1CCC(c2ccc(-n3ccnc3)cc2)=NN1`, the Potency was 2.51 µM (active).
For `O=C(CCCN1CCC(O)(c2ccc(Br)cc2)CC1)c1ccc(F)cc1`, the Potency was 3.98 µM (active).
For `CN1CCC(=C2c3ccccc3Sc3ccccc32)CC1`, the Potency was 3.98 µM (active).

Biological target: Cytochrome P450 2C19 (Homo sapiens) (UniProt P33261)
Sequence (P33261 whole entry, looked up): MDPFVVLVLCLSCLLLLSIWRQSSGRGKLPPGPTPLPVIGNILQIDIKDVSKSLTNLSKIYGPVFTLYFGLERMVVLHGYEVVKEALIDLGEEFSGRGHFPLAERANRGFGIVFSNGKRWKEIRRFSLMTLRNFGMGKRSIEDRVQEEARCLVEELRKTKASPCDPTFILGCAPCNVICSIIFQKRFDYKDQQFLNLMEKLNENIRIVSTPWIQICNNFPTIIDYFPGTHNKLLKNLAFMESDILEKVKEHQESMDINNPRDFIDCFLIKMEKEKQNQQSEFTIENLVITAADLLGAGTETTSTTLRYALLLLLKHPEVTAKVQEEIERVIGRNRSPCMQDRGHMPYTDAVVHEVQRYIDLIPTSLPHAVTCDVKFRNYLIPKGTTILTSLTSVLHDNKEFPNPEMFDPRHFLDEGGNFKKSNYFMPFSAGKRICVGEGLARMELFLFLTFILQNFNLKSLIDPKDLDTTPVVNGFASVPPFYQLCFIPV
Test: qHTS Assay for Inhibitors and Substrates of Cytochrome P450 2C19 (AID 899); further: on the % scale 0 is the no-effect control and ±100 the full control effect; nearly all actives have a fitted effect of over 60% in size
Details: recombinant CYP2C19, luciferin-H EGE luminescence; series mostly up to 57.1 µM; activity, negative = inhibition: at the top concentration
Summary of the method: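 Human CYP2C19 (5nM) with Luciferin-H EGE at 10uM (its KM) in 50mM KPO4 was preincubated with compound for 10 min at 37C. NADPH regeneration started a 60 min 37C reaction. Luciferin was read by luminescence, normalized to 57uM ketoconazole.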
In the case of `CCCn1c(=O)[nH]c(=O)c2[nH]cnc21`, the “activity, negative = inhibition” value is reported as -5.82%.
In the case of `Oc1ccc(O)cc1`, the “activity, negative = inhibition” value is reported as -11.1%.
With `COc1c(C)c2c(c(O)c1C/C=C(\C)CCC(=O)O)C(=O)OC2` the “activity, negative = inhibition” value was -16.5%.

Tested on: not listed separately
Test: Confirmation and Secondary Assay for Modulators of Hemoglobin Beta Chain Splicing at IVS2 654 locus (AID 910);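 further: per-well total GFP intensity by laser scanning cytometry after 2-day treatment; % of control where 0% means no effect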
Details: HeLa EGFP-654 splicing reporter, GFP fluorescence, 48 h; series mostly up to 46.1 µM; activation (splicing correction): at the top concentration
Summary of the method: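 HeLa cells stably carrying EGFP interrupted by mutant beta-globin IVS2-654 intron (CMV-driven) were treated with compound for 2 days at 37C; corrected splicing was scored as total peak GFP intensity per well (488 nm excitation, 500-520 nm emission).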
In the case of `CC(C)NC[C@@H](O)COc1cccc2ccccc12`, the “activation (splicing correction)” value is reported as 7.58%.
For `C[N+]1(CCCCC[N+]2(C)CCCC2)CCCC1`, the “activation (splicing correction)” value was 6.73%.
In the case of `O=C(O)c1cc2cc(Cc3cccnc3)ccc2o1`, the “activation (splicing correction)” value is reported as -1.61%.
In the case of `NC(=NCCCCCCN=C(N)/N=C(\N)Nc1ccc(Cl)cc1)/N=C(\N)Nc1ccc(Cl)cc1`, the “activation (splicing correction)” value is reported as -8.71%.
In the case of `Cc1ccnc(NS(=O)(=O)c2ccc(N)cc2)n1`, the “activation (splicing correction)” value is reported as 4.22%.
With `CCOC(=O)n1ccn(C)c1=S` the “activation (splicing correction)” value was 4.93%.
With `COc1c(C)c2c(c(O)c1C/C=C(\C)CCC(=O)O)C(=O)OC2` the “activation (splicing correction)” value was 0.686%.
With `C=C(CC)C(=O)c1ccc(OCC(=O)O)c(Cl)c1Cl` the “activation (splicing correction)” value was 2.05%.
In the case of `CNCCC=C1c2ccccc2CCc2ccccc21`, the “activation (splicing correction)” value is reported as 0.703%.
For `C1CCc2nnnn2CC1`, the “activation (splicing correction)” value was 2.65% [at 38.3 µM].
For `CN1CCC(=C2c3ccccc3Sc3ccccc32)CC1`, the “activation (splicing correction)” value was -7.67%.
